# In the supplement of paper PMC10849652:
# About 7,900 targets were measured; listed, in parts, are those with a hit and a random draw of the rest. About 0.6% of all pairs of compound and target were hits. A number with no mark means an inactive call.
# Tests used:
# Assay in all cases: log2 fold change, soluble protein after heating vs DMSO (PISA); higher = thermal stabilisation; K562 cells, 10 uM, 30 min; active = over 0.2 and 3.5 SD of the protein, either way, in both replicates (recomputed)
# [1] = compound: CS(=O)(=O)c1ccc(-c2cnc(N)c(C(=O)Nc3ccccc3)n2)cc1
# In short: (§1)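 Aliquots of K562 cells (2×10^6 cells/mL) treated with 10 μM compound for 30 min were heated for 3 min over 48°C-58°C. After pooling and extraction in PBS with 0.5% NP-40 at 4°C, soluble protein from a 21,000xg, 90 min spin was quantified by TMTpro 16plex LC-MS/MS with channel sums equalised. Thermal stability is expressed against control samples, from duplicates, as a log2 fold change.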
# crizotinib = compound: C[C@@H](Oc1cc(-c2cnn(C3CCNCC3)c2)cnc1N)c1c(Cl)ccc(F)c1Cl [crizotinib]
# In short: as §1
# [2] = compound: C[C@@H]1COCCN1C2=NC(=NC(=C2)C3(CC3)S(=O)(=O)C)C4=C5C=CNC5=CC=C4
# In short: as §1
# [3] = compound: C[C@H](C1=CC=C(C=C1)C(=O)NC2=C3C=CNC3=NC=C2)N
# In short: as §1
# duvelisib = compound: C[C@H](Nc1ncnc2nc[nH]c12)c1cc2cccc(Cl)c2c(=O)n1-c1ccccc1 [duvelisib]
# In short: as §1
# gandotinib = compound: Cc1cc(Nc2cc(CN3CCOCC3)c3nc(C)c(Cc4ccc(Cl)cc4F)n3n2)n[nH]1 [gandotinib]
# In short: as §1
# tozasertib = compound: Cc1cc(Nc2cc(N3CCN(C)CC3)nc(Sc3ccc(NC(=O)C4CC4)cc3)n2)n[nH]1 [tozasertib]
# In short: as §1
# [4] = compound: Cc1cc(SCc2sc(-c3ccc(C(F)(F)F)cc3)nc2C)ccc1OCC(=O)O
# In short: as §1
# doramapimod = compound: Cc1ccc(-n2nc(C(C)(C)C)cc2NC(=O)Nc2ccc(OCCN3CCOCC3)c3ccccc23)cc1 [doramapimod]
# In short: as §1
# ispinesib = compound: Cc1ccc(C(=O)N(CCCN)[C@@H](c2nc3cc(Cl)ccc3c(=O)n2Cc2ccccc2)C(C)C)cc1 [ispinesib]
# In short: as §1
# bafetinib = compound: Cc1ccc(NC(=O)c2ccc(CN3CC[C@H](N(C)C)C3)c(C(F)(F)F)c2)cc1Nc1nccc(-c2cncnc2)n1 [bafetinib]
# In short: as §1
# [5] = compound: Cc1cccc(CC(=O)N2CCc3c2ccc(-c2cn(C)c4ncnc(N)c24)c3F)n1
# In short: as §1
# nilotinib = compound: Cc1cn(-c2cc(NC(=O)c3ccc(C)c(Nc4nccc(-c5cccnc5)n4)c3)cc(C(F)(F)F)c2)cn1 [nilotinib]
# In short: as §1
# [6] = compound: Cc1nc(Nc2n[nH]c3c2CN(C(=O)N[C@H](CN(C)C)c2ccccc2)C3(C)C)c2sccc2n1
# In short: as §1
# dasatinib = compound: Cc1nc(Nc2ncc(C(=O)Nc3c(C)cccc3Cl)s2)cc(N2CCN(CCO)CC2)n1 [dasatinib]
# In short: as §1
# [7] = compound: Cc1ncc(-c2ccnc(Nc3ccc(S(C)(=O)=O)cc3)n2)n1C(C)C
# In short: as §1
# [8] = compound: Cn1cc(-c2ccc3c(c2)CCN3C(=O)Cc2cccc(C(F)(F)F)c2)c2c(N)ncnc21
# In short: as §1
# [9] = compound: Cn1cc(-c2ccc3nnc(C(F)(F)c4ccc5ncccc5c4)n3n2)cn1
# In short: as §1
# tipifarnib = compound: Cn1cncc1[C@@](N)(c1ccc(Cl)cc1)c1ccc2c(c1)c(-c1cccc(Cl)c1)cc(=O)n2C [tipifarnib]
# In short: as §1
# mubritinib = compound: FC(F)(F)c1ccc(/C=C/c2nc(COc3ccc(CCCCn4ccnn4)cc3)co2)cc1 [mubritinib]
# In short: as §1
# Sequence of UniProt Q8WXD2 (Q8WXD2 whole entry, looked up): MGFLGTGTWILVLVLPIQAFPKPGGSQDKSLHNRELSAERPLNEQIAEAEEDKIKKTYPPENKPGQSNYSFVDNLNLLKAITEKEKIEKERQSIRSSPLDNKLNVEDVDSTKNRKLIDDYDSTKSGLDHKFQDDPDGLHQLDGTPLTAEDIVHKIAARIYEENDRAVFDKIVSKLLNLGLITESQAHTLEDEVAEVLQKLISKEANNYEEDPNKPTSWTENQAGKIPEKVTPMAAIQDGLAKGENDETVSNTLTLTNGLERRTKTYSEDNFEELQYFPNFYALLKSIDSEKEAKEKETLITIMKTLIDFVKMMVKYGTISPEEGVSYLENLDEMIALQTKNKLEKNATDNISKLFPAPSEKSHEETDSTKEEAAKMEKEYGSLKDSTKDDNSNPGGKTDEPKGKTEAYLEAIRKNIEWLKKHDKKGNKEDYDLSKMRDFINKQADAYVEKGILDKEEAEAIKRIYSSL
# Sequence of UniProt Q92930 (Q92930 whole entry, looked up): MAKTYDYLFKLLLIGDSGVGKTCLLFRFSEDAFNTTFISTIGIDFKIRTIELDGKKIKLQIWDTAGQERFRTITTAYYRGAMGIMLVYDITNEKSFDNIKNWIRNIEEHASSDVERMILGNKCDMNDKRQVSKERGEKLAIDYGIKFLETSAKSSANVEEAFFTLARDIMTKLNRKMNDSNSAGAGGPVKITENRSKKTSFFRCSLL
# Sequence of UniProt Q5TA31 (Q5TA31 whole entry, looked up): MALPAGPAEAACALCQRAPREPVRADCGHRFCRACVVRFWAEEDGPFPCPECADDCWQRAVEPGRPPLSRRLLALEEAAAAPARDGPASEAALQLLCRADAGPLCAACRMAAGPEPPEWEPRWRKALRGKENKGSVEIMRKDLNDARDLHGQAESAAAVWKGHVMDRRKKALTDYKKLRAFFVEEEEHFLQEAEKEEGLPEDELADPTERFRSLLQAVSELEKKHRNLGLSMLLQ
# Sequence of UniProt P51812 (P51812 whole entry, looked up): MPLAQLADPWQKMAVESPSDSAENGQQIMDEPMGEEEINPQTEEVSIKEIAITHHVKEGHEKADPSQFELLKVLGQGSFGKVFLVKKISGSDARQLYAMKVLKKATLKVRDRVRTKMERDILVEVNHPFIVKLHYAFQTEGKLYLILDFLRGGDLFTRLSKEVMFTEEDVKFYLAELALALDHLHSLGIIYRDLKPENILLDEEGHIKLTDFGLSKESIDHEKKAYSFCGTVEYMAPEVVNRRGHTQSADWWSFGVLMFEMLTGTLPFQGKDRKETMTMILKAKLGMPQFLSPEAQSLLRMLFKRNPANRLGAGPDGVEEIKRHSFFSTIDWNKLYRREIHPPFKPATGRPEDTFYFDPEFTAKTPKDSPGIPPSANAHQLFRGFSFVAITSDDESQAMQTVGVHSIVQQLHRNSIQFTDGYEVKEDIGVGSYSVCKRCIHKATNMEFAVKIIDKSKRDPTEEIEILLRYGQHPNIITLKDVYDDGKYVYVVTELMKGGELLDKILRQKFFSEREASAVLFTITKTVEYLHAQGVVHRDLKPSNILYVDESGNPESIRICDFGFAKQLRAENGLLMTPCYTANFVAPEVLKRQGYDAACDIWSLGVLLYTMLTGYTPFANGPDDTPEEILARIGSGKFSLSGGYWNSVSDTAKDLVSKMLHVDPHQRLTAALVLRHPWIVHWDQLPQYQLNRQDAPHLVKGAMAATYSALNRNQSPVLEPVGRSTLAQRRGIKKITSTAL
# Sequence of UniProt Q9H4A4 (Q9H4A4 whole entry, looked up): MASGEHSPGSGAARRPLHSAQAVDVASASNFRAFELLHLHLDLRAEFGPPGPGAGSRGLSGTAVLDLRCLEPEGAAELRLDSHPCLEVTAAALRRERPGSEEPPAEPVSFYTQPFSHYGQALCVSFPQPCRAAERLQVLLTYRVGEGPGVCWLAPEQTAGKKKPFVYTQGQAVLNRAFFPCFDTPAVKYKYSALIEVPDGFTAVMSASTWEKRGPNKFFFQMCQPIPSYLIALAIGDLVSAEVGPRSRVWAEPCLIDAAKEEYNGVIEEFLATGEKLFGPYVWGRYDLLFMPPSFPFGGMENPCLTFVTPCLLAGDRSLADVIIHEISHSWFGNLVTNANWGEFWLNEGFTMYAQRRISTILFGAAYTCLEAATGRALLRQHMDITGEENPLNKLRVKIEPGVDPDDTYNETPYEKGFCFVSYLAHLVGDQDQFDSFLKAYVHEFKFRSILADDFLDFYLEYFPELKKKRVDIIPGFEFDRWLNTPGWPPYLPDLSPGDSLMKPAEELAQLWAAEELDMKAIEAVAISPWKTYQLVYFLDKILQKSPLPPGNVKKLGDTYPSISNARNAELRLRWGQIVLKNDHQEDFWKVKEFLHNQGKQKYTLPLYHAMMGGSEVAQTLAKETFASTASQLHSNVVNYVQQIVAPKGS
# Sequence of UniProt Q13546 (Q13546 whole entry, looked up): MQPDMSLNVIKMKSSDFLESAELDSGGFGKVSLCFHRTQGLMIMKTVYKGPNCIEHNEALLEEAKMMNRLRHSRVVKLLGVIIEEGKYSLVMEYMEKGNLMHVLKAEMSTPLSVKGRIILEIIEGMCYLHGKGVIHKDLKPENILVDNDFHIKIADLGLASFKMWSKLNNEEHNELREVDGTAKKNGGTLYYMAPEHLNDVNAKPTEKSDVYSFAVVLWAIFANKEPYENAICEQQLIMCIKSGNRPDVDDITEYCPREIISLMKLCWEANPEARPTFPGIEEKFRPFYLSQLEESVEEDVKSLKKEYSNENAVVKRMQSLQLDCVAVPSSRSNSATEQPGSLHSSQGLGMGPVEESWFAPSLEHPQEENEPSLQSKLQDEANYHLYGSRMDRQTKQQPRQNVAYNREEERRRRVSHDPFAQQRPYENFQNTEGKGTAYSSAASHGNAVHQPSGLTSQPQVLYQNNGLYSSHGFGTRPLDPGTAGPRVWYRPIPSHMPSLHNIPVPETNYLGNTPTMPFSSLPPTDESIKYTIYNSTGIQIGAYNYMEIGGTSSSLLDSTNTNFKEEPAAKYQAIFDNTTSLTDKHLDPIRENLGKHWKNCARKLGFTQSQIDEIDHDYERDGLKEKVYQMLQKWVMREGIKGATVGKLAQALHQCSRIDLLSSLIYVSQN
# Sequence of UniProt Q96I25 (Q96I25 whole entry, looked up): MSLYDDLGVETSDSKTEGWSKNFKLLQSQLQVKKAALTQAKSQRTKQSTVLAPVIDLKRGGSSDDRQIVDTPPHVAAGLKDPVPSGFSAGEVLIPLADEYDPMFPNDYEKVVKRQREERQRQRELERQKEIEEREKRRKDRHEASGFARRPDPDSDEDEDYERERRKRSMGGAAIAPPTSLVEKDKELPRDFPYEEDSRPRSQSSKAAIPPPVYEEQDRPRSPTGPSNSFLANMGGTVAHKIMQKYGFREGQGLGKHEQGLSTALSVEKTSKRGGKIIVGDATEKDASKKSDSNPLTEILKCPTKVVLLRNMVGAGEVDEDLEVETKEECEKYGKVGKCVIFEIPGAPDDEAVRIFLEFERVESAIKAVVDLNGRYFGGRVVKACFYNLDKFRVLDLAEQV
# Sequence of UniProt Q15287 (Q15287 whole entry, looked up): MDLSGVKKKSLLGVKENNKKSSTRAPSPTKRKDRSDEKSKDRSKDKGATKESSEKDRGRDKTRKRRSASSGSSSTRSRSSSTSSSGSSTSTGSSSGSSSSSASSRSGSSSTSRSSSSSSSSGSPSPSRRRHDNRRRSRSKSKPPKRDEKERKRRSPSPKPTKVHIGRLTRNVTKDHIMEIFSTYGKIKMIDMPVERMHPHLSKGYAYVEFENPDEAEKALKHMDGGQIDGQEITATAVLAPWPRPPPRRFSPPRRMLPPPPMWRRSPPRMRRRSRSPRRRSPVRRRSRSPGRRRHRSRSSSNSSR
# Sequence of UniProt Q8IZV5 (Q8IZV5 whole entry, looked up): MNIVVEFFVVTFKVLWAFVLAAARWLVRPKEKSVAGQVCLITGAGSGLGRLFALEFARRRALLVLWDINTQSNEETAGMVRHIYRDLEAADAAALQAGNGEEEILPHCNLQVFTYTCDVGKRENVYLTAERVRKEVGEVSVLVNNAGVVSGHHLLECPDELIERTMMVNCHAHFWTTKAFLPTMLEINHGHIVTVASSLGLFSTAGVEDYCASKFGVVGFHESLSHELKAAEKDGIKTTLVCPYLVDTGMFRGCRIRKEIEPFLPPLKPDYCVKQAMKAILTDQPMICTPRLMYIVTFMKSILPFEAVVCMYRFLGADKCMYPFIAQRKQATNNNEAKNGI
# Sequence of UniProt Q96DM3 (Q96DM3 whole entry, looked up): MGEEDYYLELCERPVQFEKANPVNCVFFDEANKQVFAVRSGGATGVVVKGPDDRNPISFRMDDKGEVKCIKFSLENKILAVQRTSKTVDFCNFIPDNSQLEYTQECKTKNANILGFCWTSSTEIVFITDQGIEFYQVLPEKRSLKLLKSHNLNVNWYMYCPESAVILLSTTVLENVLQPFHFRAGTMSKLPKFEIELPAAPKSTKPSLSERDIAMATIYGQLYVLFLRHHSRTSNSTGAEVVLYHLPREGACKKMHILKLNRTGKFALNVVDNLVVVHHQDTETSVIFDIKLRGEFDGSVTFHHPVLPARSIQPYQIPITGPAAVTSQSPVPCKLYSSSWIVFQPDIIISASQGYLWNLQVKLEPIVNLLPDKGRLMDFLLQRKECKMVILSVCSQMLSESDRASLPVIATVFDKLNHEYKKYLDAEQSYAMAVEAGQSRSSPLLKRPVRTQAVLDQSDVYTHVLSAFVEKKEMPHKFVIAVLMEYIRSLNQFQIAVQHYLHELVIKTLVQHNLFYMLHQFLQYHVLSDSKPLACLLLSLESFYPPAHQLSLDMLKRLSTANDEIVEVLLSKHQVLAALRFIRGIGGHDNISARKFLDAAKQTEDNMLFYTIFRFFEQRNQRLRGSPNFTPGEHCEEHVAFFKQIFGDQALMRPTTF
Target,log2 fold change [1],log2 fold change (crizotinib),log2 fold change [2],log2 fold change [3],log2 fold change (duvelisib),log2 fold change (gandotinib),log2 fold change (tozasertib),log2 fold change [4],log2 fold change (doramapimod),log2 fold change (ispinesib),log2 fold change (bafetinib),log2 fold change [5],log2 fold change (nilotinib),log2 fold change [6],log2 fold change (dasatinib),log2 fold change [7],log2 fold change [8],log2 fold change [9],log2 fold change (tipifarnib),log2 fold change (mubritinib)
RNF187 (UniProt Q5TA31),-0.097,-0.018,-0.019,-0.027,0.015,-0.111,-0.069,0.038,0.015,0.191,0.009,0.088,0.029,-0.041,0.022,-0.001,-0.105,0.006,-0.07,0.102
RIPK1 (UniProt Q13546),0.058,0.274,-0.01,0.09,-0.1,0.301,1.05 (active),0.118,0.031,-0.155,0.209,1.12 (active),-0.007,-0.196,0.197,1.18 (active),1.49 (active),-0.052,-0.121,-0.089
RPS6KA3 (UniProt P51812),0.023,-0.107,0.024,-0.177,0.02,-0.019,0.103,0.032,-0.066,-0.017,-0.065,0.046,0.035,-0.798 (active),-0.195,-0.019,-0.022,0.031,-0.028,0.02
RMC1 (UniProt Q96DM3),0.021,-0.509 (active),0.061,-0.012,-0.005,0.027,0.026,0.066,0.038,-0.254 (active),-0.043,0.072,-0.032,-0.047,-0.063,-0.082,0.03,-0.016,0.045,0.012
SERPINA7 (UniProt P05543),-0.16,0.133,-0.095,0.257,-0.201,-0.02,-0.046,-0.158,0.217,0.068,-0.191,-0.152,0.05,0.115,0.098,0.392,0.238,0.001,0.104,-0.247
RAB8B (UniProt Q92930),-0.212,0,-0.046,-0.345,-0.028,-0.086,-0.076,0.005,0.034,0.01,-0.008,0.085,0.059,-0.036,0.015,-0.043,0.031,-0.016,-0.088,-0.062
RRAGB (UniProt Q5VZM2),0.016,-0.131,0.01,-0.123,0.01,-0.008,-0.007,-0.011,0.015,-0.065,-0.079,-0.045,0.031,-0.003,0.041,0.009,0.06,0.043,-0.025,0.037
RBM17 (UniProt Q96I25),-0.043,-0.065,0.106,0.02,0.031,-0.031,0.057,0.106,-0.028,0.007,-0.056,0.042,-0.095,-0.249,-0.108,0.011,-0.067,-0.028,-0.042,-0.148
SCG3 (UniProt Q8WXD2),-0.069,0.074,-0.089,-0.109,0,-0.101,0.075,-0.194,0.124,0.171,0.075,-0.027,0.172,-0.098,0.151,-0.032,0.147,-0.037,0.044,-0.01
SETMAR (UniProt Q53H47),0.077,0.036,-0.028,0.134,-0.004,-0.129,-0.061,0.003,0.024,0.164,0,-0.07,-0.104,0.117,-0.013,0.163,0.028,0.127,0.054,0.04
RAC1 (UniProt P63000),-0.094,0,-0.04,-0.06,0.001,-0.037,0.065,-0.044,0.112,0.024,0.184,-0.017,0.073,0.045,0.007,0.048,0.024,-0.037,0.106,0.026
RPS21 (UniProt P63220),-0.053,0.141,-0.108,0.044,-0.001,0.048,-0.005,-0.004,-0.022,0.015,0.087,-0.057,0.011,0.072,0.1,-0.012,-0.009,-0.004,0.017,0.002
RNPEP (UniProt Q9H4A4),0.037,-0.081,0.081,-0.034,0.039,-0.053,0.018,0.083,-0.031,-0.086,0.003,0.035,-0.004,-0.041,-0.134,0.025,0.012,0.043,-0.116,0.051
RNPS1 (UniProt Q15287),0.018,-0.109,0.114,-0.019,-0.091,0.089,0.108,-0.028,-0.104,0.042,-0.073,-0.032,-0.035,-0.62 (active),-0.007,-0.12,-0.037,0.011,-0.084,0.003
RPS16 (UniProt P62249),-0.107,0,-0.353,0.214,-0.118,0.172,0.021,-0.023,0.055,-0.088,0.279,-0.026,0.07,0.207,0.053,-0.019,-0.078,-0.048,0.107,-0.066
RDH10 (UniProt Q8IZV5),-0.016,0.087,0.116,-0.011,0.015,-0.111,-0.009,-0.003,-0.016,0.036,-0.031,0.15,0.051,-0.032,0.237 (active),-0.014,0.37 (active),0.183,0.028,0.106
